Assay [1] can be described thus: qHTS assay to test for compound auto fluorescence at 535 nm (green) in HEK293 cells (AID 720680). Background: qHTS replaces the single test concentration by a dilution series.
Assay [2] in a line: qHTS assay to test for compound auto fluorescence at 460 nm (blue) in HEK293 cell free culture (AID 720681). The method, boiled down: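 Test compounds were pinned into cell-free culture medium (DMEM with 10% FBS) and fluorescence was read directly at Ex/Em 405/460 nm. Signals were expressed as fluorescence equivalents of triamterene, with DMSO vehicle as control.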
The nature of assay [3]: qHTS assay to test for compound auto fluorescence at 535 nm (green) in HEK293 cell free culture (AID 720682). The procedure, abridged:
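Cell-free medium (DMEM, 10% FBS) receives compound or DMSO by pintool. Plate read directly at Ex 485/Em 535 nm. Signal converted to fluorescein equivalency.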

The nature of assay [4]: qHTS assay to test for compound auto fluorescence at 590 nm (red) in HEK293 cell free culture (AID 720683). The procedure, abridged: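 Tox21 10K library compounds were pinned into cell-free DMEM with 10% FBS and fluorescence was read at excitation 540 nm. Activity is expressed as Rose Bengal sodium equivalency.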
Assay [5] can be described thus: qHTS assay to test for compound auto fluorescence at 590 nm (red) in HepG2 cell free culture (AID 720684). The procedure, abridged:
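Ex 540 / Em 590 nm read of compound in cell-free MEM (10% FBS). Rose Bengal sodium reference.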

Assay [6] is described as follows: qHTS assay to test for compound auto fluorescence at 460 nm (blue) in HepG2 cell free culture (AID 720685). The method, boiled down: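 Cell-free plates of MEM plus 10% FBS received 23 nL compound or DMSO vehicle; blue-channel (405/460 nm) intensity scored against triamterene as reference fluorophore.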
A short description of assay [7]: qHTS assay to test for compound auto fluorescence at 535 nm (green) in HepG2 cell free culture (AID 720686).
Assay [8] can be described thus: qHTS assay to test for compound auto fluorescence at 460 nm (blue) in HepG2 cells (AID 720687). The procedure, abridged: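 Cells (2,000/well in MEM with 10% FBS) attached overnight at 37 C, then were exposed to compound or DMSO for 1 hr at 37 C, 5% CO2. Fluorescence read at Ex/Em 405/460 nm, expressed as triamterene-equivalent signal.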
In assay [9] the target is Glucocorticoid receptor (Homo sapiens) (UniProt P04150). The experiment in a line: qHTS assay to identify small molecule agonists of the glucocorticoid receptor (GR) signaling pathway (AID 720691; active = well fitted activation curve with a large enough effect in the signal ratio in the repeat runs, not every such curve was filed as active; the % refers to the signal ratio). Conditions: GR-bla HeLa, beta-lactamase reporter ratio, 18 h; activation: at 62.4 µM (top of the series). The method, boiled down:
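Steps: seed GR-bla HeLa cells, incubate 4 h at 37 C/5% CO2; pin-transfer DMSO-dissolved compounds; incubate 18 h at 37 C; add LiveBLAzer B/G FRET substrate; after 2 h at room temperature, measure fluorescence.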

The target is the same in assay [10]. In words: qHTS assay to identify small molecule antagonists of the glucocorticoid receptor (GR) signaling pathway (AID 720692; active = well fitted inhibition curve with a large enough effect in the signal ratio in the repeat runs, not every such curve was filed as active; the % refers to the signal ratio; note: potency is the fitted concentration of half-maximal effect). The procedure, abridged:
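Antagonism was scored as loss of dexamethasone-driven (5 nM final) reporter signal in HeLa cells bearing a glucocorticoid response element–beta-lactamase construct, after 18 h compound exposure at 37 C and 2 h FRET substrate loading.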

Records with an inconclusive call do not appear. Activity calls are given as the source filed them. Unless noted, calls come from the whole dose curve; as a rule, active = well fitted curve in the direction sought with a large enough effect in the repeat runs; inconclusive = weak or mixed curves; inactive = flat fitted curve, though single readings scatter.

Sequence of Glucocorticoid receptor (Homo sapiens) (P04150 whole entry, looked up): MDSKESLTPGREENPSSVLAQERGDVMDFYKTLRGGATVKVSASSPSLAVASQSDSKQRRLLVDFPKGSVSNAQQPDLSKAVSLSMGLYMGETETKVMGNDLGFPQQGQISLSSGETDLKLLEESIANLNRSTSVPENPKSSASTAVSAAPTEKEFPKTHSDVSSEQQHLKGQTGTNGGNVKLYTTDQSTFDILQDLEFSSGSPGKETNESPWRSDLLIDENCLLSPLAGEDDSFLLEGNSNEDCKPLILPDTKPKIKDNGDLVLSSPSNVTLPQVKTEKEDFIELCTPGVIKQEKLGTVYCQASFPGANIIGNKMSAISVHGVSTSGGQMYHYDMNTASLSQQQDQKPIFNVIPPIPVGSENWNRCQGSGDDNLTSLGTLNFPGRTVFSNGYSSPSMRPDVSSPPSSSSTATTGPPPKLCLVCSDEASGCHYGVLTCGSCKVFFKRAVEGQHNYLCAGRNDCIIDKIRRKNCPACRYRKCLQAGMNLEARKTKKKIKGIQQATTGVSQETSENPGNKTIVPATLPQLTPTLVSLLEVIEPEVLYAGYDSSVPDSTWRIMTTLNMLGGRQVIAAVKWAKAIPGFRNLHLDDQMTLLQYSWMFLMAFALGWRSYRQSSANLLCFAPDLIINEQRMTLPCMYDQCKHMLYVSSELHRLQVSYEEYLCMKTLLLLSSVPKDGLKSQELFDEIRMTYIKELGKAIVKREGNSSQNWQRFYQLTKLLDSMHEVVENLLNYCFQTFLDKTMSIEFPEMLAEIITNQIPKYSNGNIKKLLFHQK

For `COC1=C(C(=O)O)N2C(=O)[C@@H](NC(=O)[C@H](N)C3=CCC=CC3)[C@H]2SC1`, the Potency result in assay [1], in [2], in assay [3], in [4], in [5] and in assay [7] was “inactive” each time. For the same compound, the Potency entry in assay [9] and in assay [10] was “inactive” each time. Moreover, the call in [6] and in [8] was inactive.
`CC(=O)O[C@H]1C(=O)[C@@]2(C)[C@H]([C@H](OC(=O)c3ccccc3)[C@]3(O)C[C@H](OC(=O)[C@H](O)[C@@H](NC(=O)c4ccccc4)c4ccccc4)C(C)=C1C3(C)C)[C@]1(OC(C)=O)CO[C@@H]1C[C@@H]2O`: the Potency entry in assay [1], in assay [2], in [3], in [4], in assay [5] and in assay [7] was “inactive” each time. Besides, the Potency result in [9] and in assay [10] was “inactive” throughout. Also, the compound was classed as inactive in [6] and in assay [8].
On to `NCCCC[C@H](N)C(=O)O`, for which the Potency result in assay [1], in assay [2], in assay [3], in assay [4], in [5] and in assay [7] was “inactive” in each case. Also, the Potency entry in [9] and in assay [10] was “inactive” each time. Also, the compound was classed as inactive in [6] and in assay [8].
As for `CC(=O)Oc1cccc(C(=O)O)c1OC(C)=O`, the Potency result in assay [1], in assay [2], in [3], in assay [4], in assay [5] and in [7] was “inactive” each time. For the same compound, the Potency result in [9] and in assay [10] was “inactive” each time. Further, the result in assay [6] and in [8] was inactive.
`CCOC(=O)CN[C@@H](C(=O)N1CC[C@H]1C(=O)NCc1ccc(/C(N)=N/O)cc1)C1CCCCC1`: the Potency entry in assay [1], in assay [2], in [3], in [4], in [5] and in assay [7] was “inactive” each time. Also, the Potency entry in [9] and in assay [10] was “inactive” each time. In addition, the compound was classed as inactive in assay [6] and in assay [8].
On to `COc1ccc2cc([C@H](C)CO)ccc2c1`, for which the Potency result in assay [1], in assay [2], in assay [3], in assay [4], in assay [5] and in assay [7] was “inactive” in each case. Also, the Potency entry in assay [9] and in assay [10] was “inactive” throughout. The outcome in assay [6] and in [8] was inactive.
On to `CCCC(CCC)C(N)=O`, for which the Potency result in [1], in assay [2], in assay [3], in assay [4], in assay [5] and in assay [7] was “inactive” each time. Moreover, the Potency result in assay [9] and in [10] was “inactive” in each case. Also, the compound was classed as inactive in assay [6] and in [8].
As to `O=C(O)CC/C=C\CC[C@@H]1[C@@H](N2CCCCC2)[C@@H](O)C[C@@H]1OCc1ccc(-c2ccccc2)cc1`, the Potency result in assay [1], in assay [2], in assay [3], in [4], in assay [5] and in assay [7] was “inactive” each time. Further, the Potency result in assay [9] and in [10] was “inactive” in each case. Also, the compound was called inactive in [6] and in assay [8].
In the case of `O=C1N=C2SCCN2C(=O)C1Cc1ccc(Cl)cc1` (stereo not given), the Potency result in [1], in assay [2], in assay [3], in assay [4], in assay [5] and in assay [7] was “inactive” each time. Besides, the Potency entry in [9] and in assay [10] was “inactive” each time. The compound was called inactive in assay [6] and in [8].
Take `COCC(=O)Nc1cc(Sc2ccccc2)ccc1N=C(NC(=O)OC)NC(=O)OC`: the Potency entry in assay [1], in assay [2], in assay [3], in assay [4], in assay [5] and in [7] was “inactive” throughout. In addition, the Potency entry in assay [9] and in [10] was “inactive” each time. For the same compound, the call in [6] and in [8] was inactive.
For the compound `CN(C(=O)CO)c1c(I)c(C(=O)NCC(O)CO)c(I)c(C(=O)NCC(O)CO)c1I` (stereo not given), the Potency entry in assay [1], in assay [2], in assay [3], in [4], in assay [5] and in assay [7] was “inactive” in each case. Further, the Potency result in assay [9] and in assay [10] was “inactive” each time. The outcome in [6] and in [8] was inactive.
Take `COC(=O)C1=C(C)NC(C)=C(C(=O)O[C@H]2CCN(Cc3ccccc3)C2)[C@H]1c1cccc([N+](=O)[O-])c1`: the Potency entry in assay [1], in [2], in assay [3], in assay [4], in assay [5] and in assay [7] was “inactive” throughout. For the same compound, the Potency result in assay [9] is “inactive”. In addition, the compound was classed as inactive in assay [6] and in assay [8]. The Potency in assay [10] was 23.9 µM (active).
Take `COC(=O)CCC(=O)CN`: the Potency entry in [1], in assay [2], in [3], in [4], in assay [5] and in [7] was “inactive” throughout. For the same compound, the Potency result in assay [9] and in assay [10] was “inactive” in each case. In addition, the call in assay [6] and in assay [8] was inactive.
As to `Cc1nc(NS(=O)(=O)c2ccc(N)cc2)nc(C)c1Br`, the Potency result in assay [1], in [2], in assay [3], in assay [4], in assay [5] and in assay [7] was “inactive” throughout. The Potency entry in [9] and in assay [10] was “inactive” in each case. For the same compound, the outcome in assay [6] and in assay [8] was inactive.
For `COc1ccc(C[C@@H](C)NC[C@H](O)c2ccc(O)c(NC=O)c2)cc1`, the Potency entry in [1], in assay [2], in assay [3], in assay [4], in [5] and in [7] was “inactive” throughout. In addition, the Potency result in assay [10] is “inactive”. Further, the compound was classed as inactive in assay [6] and in assay [8].
`C[N+]1(C)[C@@H]2CC(OC(=O)C(O)(c3cccs3)c3cccs3)C[C@H]1[C@@H]1O[C@@H]12` (stereo not given in full): the Potency entry in assay [1], in assay [2], in [3], in assay [4], in assay [5] and in [7] was “inactive” in each case. The Potency entry in [10] was “inactive”. Besides, the outcome in assay [6] and in [8] was inactive.
Take `C[C@]12CCC(=O)C[C@@H]1CC[C@@H]1[C@@H]2CC[C@]2(C)C=CC[C@@H]12`: the Potency result in assay [1], in assay [2], in [3], in assay [4], in assay [5] and in assay [7] was “inactive” throughout. The Potency result in assay [10] is “inactive”. Also, the result in [6] and in assay [8] was inactive.
In the case of `Clc1ccc(COC(Cn2ccnc2)c2ccc(Cl)cc2Cl)c(Cl)c1` (stereo not given), the Potency result in assay [1], in assay [2], in assay [3], in assay [4], in [5] and in assay [7] was “inactive” each time. In addition, in assay [10], the Potency entry is “inactive”. For the same compound, the compound was called inactive in assay [6] and in [8].
As to `CC#CCC(C)[C@H](O)/C=C/[C@@H]1[C@H]2C/C(=C/CCCC(=O)O)C[C@H]2C[C@H]1O` (stereo not given in full), the Potency entry in assay [1], in assay [2], in [3], in [4], in assay [5] and in [7] was “inactive” throughout. The Potency entry in assay [9] and in [10] was “inactive” each time. Also, the compound was called inactive in assay [6].
